Experimental findings from ChEMBL document CHEMBL3988442, “University of Dundee, Small-Polar-MMV Screening Library” (2021) are described below.

Each structure is given as a SMILES string. For some of these results: Entries with a potency or affinity are not part of this list.

Holding throughout (design): scale not given: direction of the effect not stated beside the values
The target of experiment [1] is Protein translocase subunit SecA (Escherichia coli (strain K12)) (UniProt P10408). The experiment is described as follows: Assay to Identify E. coli SecA ATPase Inhibitors. The class given is functional. The following applies: 30 µM.
In experiment [2] the target is T1, Ubiquitin-activating enzyme e1, putative (Leishmania donovani (strain BPK282A1)) (UniProt E9BSI1).
T1 sequence (whole entry): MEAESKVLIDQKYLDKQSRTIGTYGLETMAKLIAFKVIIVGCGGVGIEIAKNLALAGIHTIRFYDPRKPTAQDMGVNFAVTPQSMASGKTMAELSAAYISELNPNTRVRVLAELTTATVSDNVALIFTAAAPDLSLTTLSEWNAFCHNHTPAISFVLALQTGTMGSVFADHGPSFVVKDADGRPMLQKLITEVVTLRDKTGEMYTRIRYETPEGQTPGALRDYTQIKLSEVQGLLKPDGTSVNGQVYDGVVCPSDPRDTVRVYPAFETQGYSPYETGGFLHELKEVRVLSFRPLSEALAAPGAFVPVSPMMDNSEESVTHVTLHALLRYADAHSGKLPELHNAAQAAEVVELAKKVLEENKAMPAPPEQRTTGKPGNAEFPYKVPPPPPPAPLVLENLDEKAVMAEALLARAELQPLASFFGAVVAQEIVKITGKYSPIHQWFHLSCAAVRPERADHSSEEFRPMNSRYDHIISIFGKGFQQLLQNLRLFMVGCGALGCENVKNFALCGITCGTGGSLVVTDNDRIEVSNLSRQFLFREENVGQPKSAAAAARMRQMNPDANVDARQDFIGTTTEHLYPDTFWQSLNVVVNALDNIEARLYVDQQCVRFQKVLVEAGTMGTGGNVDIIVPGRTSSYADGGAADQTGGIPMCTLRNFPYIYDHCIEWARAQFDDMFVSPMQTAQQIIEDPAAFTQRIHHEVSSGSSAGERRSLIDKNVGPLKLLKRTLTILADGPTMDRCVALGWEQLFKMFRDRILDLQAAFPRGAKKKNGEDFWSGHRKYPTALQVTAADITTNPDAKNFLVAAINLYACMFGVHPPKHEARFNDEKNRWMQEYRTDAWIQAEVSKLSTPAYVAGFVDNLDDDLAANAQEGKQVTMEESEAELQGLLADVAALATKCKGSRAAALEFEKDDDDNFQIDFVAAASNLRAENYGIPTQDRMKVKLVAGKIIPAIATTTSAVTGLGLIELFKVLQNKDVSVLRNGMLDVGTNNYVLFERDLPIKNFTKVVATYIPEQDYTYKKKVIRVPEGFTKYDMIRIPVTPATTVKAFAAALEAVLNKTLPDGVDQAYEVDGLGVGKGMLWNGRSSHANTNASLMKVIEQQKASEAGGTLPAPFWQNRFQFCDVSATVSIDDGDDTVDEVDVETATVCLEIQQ
The experiment is described as follows: Leishmania donovani Ubiquitin Activating Enzyme (LdE1). The class given is functional. To be noted: 30 µM.

The target of experiment [3] is AMP-activated protein kinase, AMPK (Homo sapiens) (UniProt P54646+O43741+P54619+Q9UGJ0+Q9Y478+Q13131+Q9UGI9). The experiment is described as follows: AMP-dependent Kinase enzyme assay. An in vitro enzyme assay that detects ADP turnover that is directly proportional to AMPK activity. This uses naive AMPK that is activated during the assay with MK-8722. The class given is functional. The following applies: 30 µM.

Experiment [4] deals with Sialic acid-binding Ig-like lectin 9 (Homo sapiens) (UniProt Q9Y336). The experiment is described as follows: Hs-Siglec9 ALPHAscreen SOP 20170721. The following applies: 10 µM.
For experiment [5], the system named is Trypanosoma cruzi. The experiment is described as follows: Trypanosoma cruzi phosphomannomutase and mannose-1-phosphate guanylyltransferase assay. In kind it is functional. The following applies: 10 µM.
Experiment [6] deals with T2, Arginase-2, mitochondrial (Homo sapiens) (UniProt P78540).
T2 sequence (whole entry): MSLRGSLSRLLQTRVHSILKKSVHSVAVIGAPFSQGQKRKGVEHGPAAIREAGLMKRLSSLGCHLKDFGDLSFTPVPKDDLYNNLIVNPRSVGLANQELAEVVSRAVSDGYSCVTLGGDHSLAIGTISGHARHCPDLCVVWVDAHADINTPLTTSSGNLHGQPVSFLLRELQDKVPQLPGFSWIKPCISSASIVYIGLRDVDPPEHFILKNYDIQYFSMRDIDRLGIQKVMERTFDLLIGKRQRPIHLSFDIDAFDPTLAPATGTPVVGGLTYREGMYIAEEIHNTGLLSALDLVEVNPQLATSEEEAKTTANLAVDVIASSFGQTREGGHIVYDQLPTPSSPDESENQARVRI
The experiment is described as follows: in vitro enzyme assay to detect the production of urea directly proportional to the activity of Arginase II. Note: in the data most compounds retested in dose-response had high values. In kind it is functional. To be noted: 33.3 µM.

For experiment [7], the target named is T3, Proteasome subunit beta (Trypanosoma cruzi) (UniProt O96673).
T3 sequence (whole entry): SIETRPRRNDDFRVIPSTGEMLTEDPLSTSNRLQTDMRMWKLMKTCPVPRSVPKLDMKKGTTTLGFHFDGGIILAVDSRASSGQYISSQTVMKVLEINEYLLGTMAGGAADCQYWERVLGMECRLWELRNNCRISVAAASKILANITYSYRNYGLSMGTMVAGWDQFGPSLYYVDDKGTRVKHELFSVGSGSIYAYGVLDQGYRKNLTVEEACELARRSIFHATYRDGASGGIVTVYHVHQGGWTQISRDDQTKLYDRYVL
The experiment is described as follows: Trypanosoma cruzi proteasome chymotrypsin-like activity (TcProtChymo) assay. Note: in the data most compounds retested in dose-response had high values. In kind it is functional. The following applies: 9.37 µM.

For experiment [8], the species on record is Homo sapiens. The experiment is described as follows: To identify inhibition of the IFN signalling (Jak-Stat) pathway via expression of an eGFP reporter gene under the control of an IFN-stimulated response element (ISRE) containing MxA promoter. The following applies: 30 µM. The class given is functional.
Experiment [9] deals with T4, Tyrosyl-tRNA synthetase, putative (Trypanosoma cruzi (strain CL Brener)) (UniProt Q4DSP6).
T4 sequence (whole entry): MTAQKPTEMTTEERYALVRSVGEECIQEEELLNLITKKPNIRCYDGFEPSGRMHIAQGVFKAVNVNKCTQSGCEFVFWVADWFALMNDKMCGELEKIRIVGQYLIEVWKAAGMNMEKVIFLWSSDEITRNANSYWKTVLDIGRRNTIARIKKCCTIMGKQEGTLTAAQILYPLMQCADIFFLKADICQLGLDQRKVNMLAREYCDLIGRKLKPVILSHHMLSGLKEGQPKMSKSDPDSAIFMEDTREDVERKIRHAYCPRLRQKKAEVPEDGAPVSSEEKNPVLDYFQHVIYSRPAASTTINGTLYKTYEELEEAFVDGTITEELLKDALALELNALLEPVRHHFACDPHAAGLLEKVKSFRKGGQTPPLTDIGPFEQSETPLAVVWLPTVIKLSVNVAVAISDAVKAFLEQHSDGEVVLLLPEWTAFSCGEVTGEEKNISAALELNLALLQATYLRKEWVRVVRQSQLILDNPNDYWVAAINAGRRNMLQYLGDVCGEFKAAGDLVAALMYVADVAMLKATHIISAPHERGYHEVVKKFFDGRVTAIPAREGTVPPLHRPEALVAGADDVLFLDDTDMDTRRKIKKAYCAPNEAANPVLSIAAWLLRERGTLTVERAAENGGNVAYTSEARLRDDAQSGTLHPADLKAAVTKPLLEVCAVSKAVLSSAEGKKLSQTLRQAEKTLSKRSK
The experiment is described as follows: Trypanosoma cruzi tyrosyl tRNA synthetase (TcYRS) _High Tyrosine SOP. Note: in the data most compounds retested in dose-response had high values. The class given is functional. The following applies: 30 µM.

In experiment [10] the target is T4, Tyrosyl-tRNA synthetase, putative (Trypanosoma cruzi (strain CL Brener)). The experiment is described as follows: Trypanosoma cruzi tyrosyl tRNA synthetase (TcYRS) SOP. In kind it is functional. The following applies: 30 µM.
In experiment [11] the target is Chromo domain-containing protein 1 (Saccharomyces cerevisiae (strain ATCC 204508 / S288c) (Baker's yeast)) (UniProt P32657). The experiment is described as follows: ScCHD-1 Enzyme Inhibition Assay. Note: in the data most compounds retested in dose-response had high values. In kind it is functional. To be noted: 30 µM.
Chromo domain-containing protein 1 (Saccharomyces cerevisiae (strain ATCC 204508 / S288c) (Baker's yeast)), sequence (P32657 whole entry, the tested form may be a part): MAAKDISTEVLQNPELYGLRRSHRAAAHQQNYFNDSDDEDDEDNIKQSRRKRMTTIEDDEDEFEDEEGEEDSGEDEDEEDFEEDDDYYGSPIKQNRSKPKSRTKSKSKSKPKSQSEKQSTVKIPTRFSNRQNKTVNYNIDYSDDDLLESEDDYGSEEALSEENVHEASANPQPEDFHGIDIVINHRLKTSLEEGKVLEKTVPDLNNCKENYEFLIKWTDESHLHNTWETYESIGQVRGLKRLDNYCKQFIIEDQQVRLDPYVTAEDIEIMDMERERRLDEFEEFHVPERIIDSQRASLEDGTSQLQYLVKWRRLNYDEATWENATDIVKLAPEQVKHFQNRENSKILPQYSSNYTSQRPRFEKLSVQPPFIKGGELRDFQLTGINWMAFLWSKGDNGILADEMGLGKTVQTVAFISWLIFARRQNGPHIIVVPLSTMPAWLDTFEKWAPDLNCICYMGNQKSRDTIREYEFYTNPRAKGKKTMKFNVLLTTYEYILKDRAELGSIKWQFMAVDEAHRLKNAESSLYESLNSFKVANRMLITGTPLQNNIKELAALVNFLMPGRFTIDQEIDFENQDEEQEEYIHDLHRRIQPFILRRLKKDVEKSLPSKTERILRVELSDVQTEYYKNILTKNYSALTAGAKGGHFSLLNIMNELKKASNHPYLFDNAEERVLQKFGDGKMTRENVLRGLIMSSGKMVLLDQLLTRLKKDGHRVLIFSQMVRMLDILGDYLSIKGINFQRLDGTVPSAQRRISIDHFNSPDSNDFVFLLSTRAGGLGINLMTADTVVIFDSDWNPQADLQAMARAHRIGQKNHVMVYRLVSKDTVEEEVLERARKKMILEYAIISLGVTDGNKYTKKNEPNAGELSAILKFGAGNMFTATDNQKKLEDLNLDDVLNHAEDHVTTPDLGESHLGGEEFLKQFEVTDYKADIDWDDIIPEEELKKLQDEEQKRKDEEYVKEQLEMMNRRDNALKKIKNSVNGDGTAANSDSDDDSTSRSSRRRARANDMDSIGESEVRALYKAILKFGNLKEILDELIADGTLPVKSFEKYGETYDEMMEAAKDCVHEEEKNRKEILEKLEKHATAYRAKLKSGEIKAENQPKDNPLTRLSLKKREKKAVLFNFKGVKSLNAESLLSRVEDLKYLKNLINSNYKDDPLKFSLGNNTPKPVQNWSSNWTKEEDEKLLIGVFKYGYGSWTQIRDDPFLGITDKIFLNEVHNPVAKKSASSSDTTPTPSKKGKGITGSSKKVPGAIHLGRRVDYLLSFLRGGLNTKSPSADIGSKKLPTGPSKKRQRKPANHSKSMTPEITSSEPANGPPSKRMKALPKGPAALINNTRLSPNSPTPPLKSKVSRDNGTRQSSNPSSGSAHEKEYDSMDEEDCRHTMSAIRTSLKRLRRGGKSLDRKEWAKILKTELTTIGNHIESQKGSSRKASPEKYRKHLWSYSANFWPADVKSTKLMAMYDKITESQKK

Protein translocase subunit SecA (Escherichia coli (strain K12)), sequence (P10408 whole entry): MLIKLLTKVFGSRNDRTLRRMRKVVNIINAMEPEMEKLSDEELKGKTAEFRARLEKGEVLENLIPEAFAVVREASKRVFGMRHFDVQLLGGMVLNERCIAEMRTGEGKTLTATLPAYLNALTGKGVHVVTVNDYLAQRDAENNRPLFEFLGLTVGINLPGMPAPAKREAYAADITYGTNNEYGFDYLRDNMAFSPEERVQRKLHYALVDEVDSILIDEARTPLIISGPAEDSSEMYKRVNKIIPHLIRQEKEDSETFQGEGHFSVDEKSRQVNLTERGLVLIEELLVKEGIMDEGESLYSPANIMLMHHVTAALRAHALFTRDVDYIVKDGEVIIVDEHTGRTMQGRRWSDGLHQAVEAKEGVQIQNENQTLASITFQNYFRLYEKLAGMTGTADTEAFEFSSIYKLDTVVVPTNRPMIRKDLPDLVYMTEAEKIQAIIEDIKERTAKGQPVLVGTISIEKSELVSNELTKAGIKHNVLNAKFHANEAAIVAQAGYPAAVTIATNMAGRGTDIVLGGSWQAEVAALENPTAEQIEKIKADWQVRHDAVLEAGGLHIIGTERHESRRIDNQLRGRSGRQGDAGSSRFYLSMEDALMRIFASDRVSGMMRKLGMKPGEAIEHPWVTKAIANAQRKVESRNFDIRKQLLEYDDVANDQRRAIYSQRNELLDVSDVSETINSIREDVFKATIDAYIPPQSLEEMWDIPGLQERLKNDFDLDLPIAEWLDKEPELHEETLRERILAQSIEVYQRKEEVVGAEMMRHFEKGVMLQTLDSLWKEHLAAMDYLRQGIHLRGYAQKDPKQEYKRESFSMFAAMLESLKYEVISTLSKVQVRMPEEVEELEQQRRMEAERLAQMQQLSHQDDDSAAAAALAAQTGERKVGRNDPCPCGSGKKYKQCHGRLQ
Sialic acid-binding Ig-like lectin 9 (Homo sapiens), sequence (Q9Y336 whole entry): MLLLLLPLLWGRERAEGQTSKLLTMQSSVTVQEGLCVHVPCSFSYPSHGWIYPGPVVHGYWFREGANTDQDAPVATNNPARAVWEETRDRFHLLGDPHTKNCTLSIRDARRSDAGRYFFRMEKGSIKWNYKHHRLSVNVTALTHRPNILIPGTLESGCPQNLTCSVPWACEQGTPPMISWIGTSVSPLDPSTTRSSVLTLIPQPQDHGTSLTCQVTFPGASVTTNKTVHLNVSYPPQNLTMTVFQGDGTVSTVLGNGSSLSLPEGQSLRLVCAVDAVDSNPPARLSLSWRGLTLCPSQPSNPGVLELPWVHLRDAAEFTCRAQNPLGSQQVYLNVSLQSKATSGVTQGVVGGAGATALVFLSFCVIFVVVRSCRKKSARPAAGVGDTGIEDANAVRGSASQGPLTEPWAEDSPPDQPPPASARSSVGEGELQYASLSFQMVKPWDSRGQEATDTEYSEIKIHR

On to `Cc1ccc(C2COCCN2C(=O)c2ccc(CN(C)C)cc2)o1` (stereo unspecified), for which the Percent Effect was -0.657% in experiment [1]; -5.33% in experiment [2]; -1.26% in [3]; 2.6% in experiment [4]; -1.85% in experiment [5]; 2.08% in experiment [6]. The Percent Effect in experiment [7] was 4.01%; in experiment [8], 0.868%; in experiment [9] it was 1.64%; in experiment [10], 1.24%; in [11] it was -0.0158%.
Consider `O=C(CN1CCCC1Cn1cncn1)Nc1cccnc1` (stereo unspecified), for which the Percent Effect in experiment [1] was -3.94%; in [2], 9.72%; in experiment [3] it was -1.95%; in experiment [4], 0.616%; in [5], -1.26%; in experiment [6] it was 4.86%. The Percent Effect in [7] was 16%; in experiment [8], -11.7%; in experiment [9] it was 5.26%; in [10] it was 10.3%; in experiment [11] it was -1.86%.
As for `Cc1nc(N2CCN(C(=O)c3ccc(O)cc3)CC2)c2cnn(C)c2n1`, the Percent Effect was -0.631% in experiment [1]; 0% in experiment [2]; -5.77% in [3]; 5.23% in experiment [4]; -2.74% in experiment [5]; 1.6% in [6]. Also, the Percent Effect is -2.88% in experiment [7]; 15.3% in [8]; -2.46% in experiment [9]; -6.17% in [10]; 0.501% in experiment [11].
For the molecule `CCCNC(=O)C(C)n1cc(Br)cn1` (stereo unspecified), the Percent Effect in experiment [1] was -2.1%; in [2], 7.79%; in experiment [3], -0.549%; in [4] it was 2.6%; in experiment [5], -1.87%; in experiment [6], -194%. For the same molecule, the Percent Effect is 5.49% in experiment [7]; -4.17% in experiment [8]; 4.3% in [9]; 18.5% in experiment [10]; 0.506% in experiment [11].
In the case of `CC(N(C)Cc1nc2c(cnn2C)c(=O)[nH]1)C(C)(C)C` (stereo unspecified), the Percent Effect is -4.87% in [1]; 13.5% in experiment [2]; -4.12% in [3]; 2.57% in experiment [4]; -10.1% in experiment [5]; 2.03% in experiment [6]. For the same molecule, the Percent Effect in experiment [7] was 7.72%; in experiment [8], 24.6%; in experiment [9], -1.98%; in [10], 3.66%; in [11] it was -4.7%.
Regarding `CCN(CC)C(=O)Cn1ccc2cc(NC(=O)C3CC3)ccc21`, the Percent Effect in [1] is -5.06%; in experiment [2], 15.8%; in [3], -9.59%; in [4], 7.96%; in experiment [5], 6.39%; in experiment [6], -3.06%. Besides, the Percent Effect in [7] is 14.9%; in experiment [8], 4.68%; in experiment [9], 5.39%; in [10], 21.9%; in experiment [11], -12.7%.
With `COc1cc2cc(C(=O)O)n(C)c2cc1OC`, the Percent Effect in experiment [1] was -4.26%; in experiment [2] it was -4%; in experiment [3], 7.45%; in experiment [4], 10.6%; in [5] it was -0.982%; in experiment [6], -10%. The Percent Effect was 9.61% in [7]; -15.2% in [8]; 4.23% in [9]; 0% in experiment [10]; -6.18% in experiment [11].
Regarding `COc1cccn(CC(=O)N(C)Cc2ccoc2)c1=O`, the Percent Effect is -7% in [1]; -5.48% in [2]; -5.18% in experiment [3]; 30.6% in [4]; 1.59% in experiment [5]; 0.399% in [6]. Further, the Percent Effect in experiment [7] is 2.48%; in [8], -11%; in [9], 2.08%; in [10], 3.7%; in [11], 1.52%.
Turning to `COc1ccc(CNC2CCN(CCc3ccncc3)CC2)cc1O`, the Percent Effect in experiment [1] is -6.94%; in experiment [2], 16.2%; in experiment [3], -9.03%; in [4], 9.91%; in experiment [5] it was 5.27%; in [6], 26.7%. Besides, the Percent Effect was 10.6% in experiment [7]; -0.697% in experiment [8]; -6.93% in experiment [9]; 8.54% in experiment [10]; -9.05% in experiment [11].
For `COc1ccc(CN2CCn3cc(CN4CCCCC4)nc3C2)cc1`, the Percent Effect in [1] is -4.9%; in experiment [2] it was 2.6%; in [3], 1.83%; in experiment [4], -4.04%; in experiment [5] it was -0.888%; in experiment [6], -4.52%. Further, the Percent Effect is 10.3% in experiment [7]; -6.42% in experiment [8]; 3.17% in [9]; -8.97% in experiment [10]; -2.75% in experiment [11].
For the molecule `Cc1ccc(NC(=O)Cn2cc(I)cn2)cc1`, the Percent Effect in experiment [1] was -4.63%; in [2], -4.17%; in experiment [3] it was -12.3%; in [4], 3.22%; in experiment [5] it was -2.82%; in experiment [6], -1.32%. For the same molecule, the Percent Effect in [7] was 6.32%; in experiment [8], 28.2%; in [9], -4.21%; in [10], -7.69%; in experiment [11] it was 3.77%.
